Data: PubChem BioAssay (NCATS)
Records with an inconclusive call do not appear. Where a call stands in place of a potency, no number is given. Activity calls are given as the source filed them. Unless noted, calls come from the whole dose curve.

How the values were obtained:
[1] = biological target: Glucocorticoid receptor (Homo sapiens) (UniProt P04150); assay: qHTS assay for small molecule agonists of glucocorticoid receptor signaling (AID 588532; active = well fitted curve in the direction sought with a large enough effect in the signal ratio, with a control signal flat; the % refers to the signal ratio); conditions: HeLa MMTV-bla, beta-lactamase ratio, agonist, 18 h; stronger effect = higher value; percent of dexamethasone control, DMSO zero
Sequence of Glucocorticoid receptor (Homo sapiens) (P04150 whole entry, looked up): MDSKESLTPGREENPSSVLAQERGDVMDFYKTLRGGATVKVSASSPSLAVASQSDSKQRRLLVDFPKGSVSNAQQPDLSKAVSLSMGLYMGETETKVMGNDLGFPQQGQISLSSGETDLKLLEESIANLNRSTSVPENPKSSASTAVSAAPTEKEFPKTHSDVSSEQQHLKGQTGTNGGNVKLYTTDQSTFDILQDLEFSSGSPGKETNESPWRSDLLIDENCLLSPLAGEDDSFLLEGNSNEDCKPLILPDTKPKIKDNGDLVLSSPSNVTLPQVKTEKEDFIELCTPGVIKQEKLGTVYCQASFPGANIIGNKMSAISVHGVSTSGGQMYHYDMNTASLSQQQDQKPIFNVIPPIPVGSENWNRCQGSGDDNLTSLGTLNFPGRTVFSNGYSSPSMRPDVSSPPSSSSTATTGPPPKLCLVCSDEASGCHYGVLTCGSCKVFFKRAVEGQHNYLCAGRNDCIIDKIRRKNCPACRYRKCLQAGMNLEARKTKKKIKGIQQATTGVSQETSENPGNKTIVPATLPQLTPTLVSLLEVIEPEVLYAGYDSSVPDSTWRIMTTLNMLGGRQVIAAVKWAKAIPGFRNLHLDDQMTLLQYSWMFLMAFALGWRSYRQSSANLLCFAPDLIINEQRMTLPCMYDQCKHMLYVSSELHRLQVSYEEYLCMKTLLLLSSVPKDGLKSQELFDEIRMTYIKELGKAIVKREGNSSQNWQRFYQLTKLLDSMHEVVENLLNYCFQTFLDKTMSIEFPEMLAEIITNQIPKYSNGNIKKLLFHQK
How it was run: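 MMTV-bla HeLa, beta-lactamase reporter; medium with 1% charcoal/dextran-stripped FBS; cpds up to 92 uM, 18 h, 37 C; CCF4 readout 460/530 nm; Hill fit → EC50, efficacy vs 0.1 uM dexamethasone = 100%.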

[2] = biological target: Glucocorticoid receptor (Homo sapiens) (UniProt P04150); assay: qHTS assay for small molecule antagonists of glucocorticoid receptor signaling (AID 588533; active = well fitted inhibition curve with a large enough effect in the signal ratio, with a control signal flat, not every such curve was filed as active; the % refers to the signal ratio;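 note: cells stimulated with 2 nM dexamethasone as agonist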); conditions: HeLa MMTV-bla, GRE beta-lactamase ratio, antagonist mode, 18 h; series mostly up to 76.8 µM
How it was run: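 Antagonist-mode qHTS: compound titrations added to GRE-bla HeLa cells, then dexamethasone 2 nM final; 18 h, 37 C. CCF4 FRET fluorescence normalized to dexamethasone and DMSO; IC50 from Hill fit.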

[3] = qHTS assay for small molecule antagonists of peroxisome proliferator-activated receptor delta signaling (AID 588535; active = well fitted inhibition curve with a large enough effect in the signal ratio, with a control signal flat, not every such curve was filed as active; the % refers to the signal ratio;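 for max response: cells co-treated with a PPAR-delta agonist as stimulator during compound exposure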); conditions: HEK293T PPARd-UAS-bla, beta-lactamase FRET ratio, 18 h; 460 nm channel
How it was run: (§1)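 Compounds tested in titration on PPAR-delta-UAS-bla HEK293T cells grown in charcoal/dextran-stripped serum (2%); beta-lactamase activity read via CCF4 emission at 460 and 530 nm.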

[4] = biological target: Peroxisome proliferator-activated receptor delta (Homo sapiens) (UniProt Q03181); assay: as above; conditions: HEK293T PPARd-UAS-bla, beta-lactamase FRET ratio, 18 h; series mostly up to 76.7 µM
Sequence of Peroxisome proliferator-activated receptor delta (Homo sapiens) (Q03181 whole entry, looked up): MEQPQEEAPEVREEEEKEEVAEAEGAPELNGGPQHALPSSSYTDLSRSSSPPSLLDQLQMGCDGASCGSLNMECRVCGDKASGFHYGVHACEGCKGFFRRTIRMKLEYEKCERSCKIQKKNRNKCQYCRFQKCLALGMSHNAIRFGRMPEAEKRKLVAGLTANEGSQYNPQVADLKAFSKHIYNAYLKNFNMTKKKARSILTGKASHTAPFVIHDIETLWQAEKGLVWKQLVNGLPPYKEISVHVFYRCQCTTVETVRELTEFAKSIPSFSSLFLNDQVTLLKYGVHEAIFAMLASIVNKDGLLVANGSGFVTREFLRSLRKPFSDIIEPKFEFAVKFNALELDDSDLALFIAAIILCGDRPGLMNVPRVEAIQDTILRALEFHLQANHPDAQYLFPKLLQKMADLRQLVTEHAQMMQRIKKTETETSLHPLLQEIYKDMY
How it was run: as §1

[5] = biological target: Peroxisome proliferator-activated receptor gamma (Homo sapiens) (UniProt P37231); assay: qHTS assay for small molecule agonists of peroxisome proliferator-activated receptor gamma signaling (AID 588536; active = well fitted curve in the direction sought with a large enough effect in the signal ratio, with a control signal flat, not every such curve was filed as active; the % refers to the signal ratio); conditions: HEK293 PPARg-UAS-bla, beta-lactamase ratio, 16 h, percent of rosiglitazone response, DMSO as zero; series mostly up to 76.7 µM
Sequence of Peroxisome proliferator-activated receptor gamma (Homo sapiens) (P37231 whole entry, looked up): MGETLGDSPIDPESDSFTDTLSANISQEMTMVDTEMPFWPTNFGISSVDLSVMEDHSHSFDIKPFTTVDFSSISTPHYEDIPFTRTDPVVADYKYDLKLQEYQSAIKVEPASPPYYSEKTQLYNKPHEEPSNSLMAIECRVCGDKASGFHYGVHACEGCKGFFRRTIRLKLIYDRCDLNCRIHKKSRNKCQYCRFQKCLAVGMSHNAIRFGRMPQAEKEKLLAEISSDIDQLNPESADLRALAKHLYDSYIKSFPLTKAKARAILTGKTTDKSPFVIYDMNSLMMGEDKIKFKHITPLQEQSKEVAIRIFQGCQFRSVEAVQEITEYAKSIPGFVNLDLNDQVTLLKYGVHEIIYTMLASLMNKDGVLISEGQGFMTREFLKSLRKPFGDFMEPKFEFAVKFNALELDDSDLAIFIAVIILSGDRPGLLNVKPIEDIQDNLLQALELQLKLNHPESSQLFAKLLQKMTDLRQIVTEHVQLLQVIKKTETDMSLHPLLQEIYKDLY
How it was run: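 Compound treatment: 16 h, 37 C, HEK293 GeneBLAzer cells. Detection: CCF4, 2 h RT. Values: Hill-fit EC50, efficacy as % of 2 uM rosiglitazone.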

[6] = biological target: Vitamin D3 receptor (Homo sapiens) (UniProt P11473); assay: qHTS assay for small molecule antagonists of vitamin D receptor signaling (AID 588541); conditions: HEK293T VDR-UAS-bla, beta-lactamase ratio, antagonist mode; series mostly up to 76.7 µM;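 note: receptor activated by calcitriol during compound treatment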
Sequence of Vitamin D3 receptor (Homo sapiens) (P11473 whole entry, looked up): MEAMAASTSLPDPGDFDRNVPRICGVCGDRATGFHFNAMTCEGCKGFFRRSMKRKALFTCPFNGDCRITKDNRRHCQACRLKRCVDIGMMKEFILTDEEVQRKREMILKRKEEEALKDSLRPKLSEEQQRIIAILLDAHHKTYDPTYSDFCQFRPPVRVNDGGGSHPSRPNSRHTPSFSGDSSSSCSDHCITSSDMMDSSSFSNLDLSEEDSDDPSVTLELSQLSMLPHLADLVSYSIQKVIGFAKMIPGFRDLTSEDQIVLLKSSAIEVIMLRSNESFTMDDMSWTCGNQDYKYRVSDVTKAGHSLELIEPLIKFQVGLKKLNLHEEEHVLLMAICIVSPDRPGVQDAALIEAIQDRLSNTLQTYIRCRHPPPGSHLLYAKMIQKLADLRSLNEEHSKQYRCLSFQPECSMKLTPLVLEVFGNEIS
How it was run: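 VDR-UAS-bla HEK293T cells (2000/well, 2% charcoal-stripped FBS) were treated with titrated compounds plus 1-alpha,25-dihydroxyvitamin D3 (50 nM or 3 nM final) for 16 h at 37 C. CCF4 beta-lactamase fluorescence was read; Hill fits gave IC50.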

[7] = biological target: Vitamin D3 receptor (Homo sapiens) (UniProt P11473); assay: qHTS assay for small molecule agonists of vitamin D receptor signaling (AID 588543); conditions: HEK293T VDR-UAS-bla, beta-lactamase ratio, 16 h; series mostly up to 76.8 µM
How it was run: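 VDR-UAS-bla HEK293T cells, 2000/well, 2% charcoal-stripped FBS; compound titration 16 h at 37 C; CCF4 beta-lactamase ratio read. Normalized to 50 nM 1-alpha,25-dihydroxyvitamin D3 (100%) and DMSO; Hill fit gives EC50, efficacy.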

[8] = qHTS assay for small molecule agonists of retinoid X receptor alpha signaling (AID 588544); conditions: HEK293T RXRa-UAS-bla, beta-lactamase reporter, 18 h; 530 nm emission
[9] = biological target: Retinoic acid receptor RXR-alpha (Homo sapiens) (UniProt P19793); assay: as above; conditions: HEK293T RXRa-UAS-bla, beta-lactamase reporter, 18 h; series mostly up to 76.7 µM
Sequence of Retinoic acid receptor RXR-alpha (Homo sapiens) (P19793 whole entry, looked up): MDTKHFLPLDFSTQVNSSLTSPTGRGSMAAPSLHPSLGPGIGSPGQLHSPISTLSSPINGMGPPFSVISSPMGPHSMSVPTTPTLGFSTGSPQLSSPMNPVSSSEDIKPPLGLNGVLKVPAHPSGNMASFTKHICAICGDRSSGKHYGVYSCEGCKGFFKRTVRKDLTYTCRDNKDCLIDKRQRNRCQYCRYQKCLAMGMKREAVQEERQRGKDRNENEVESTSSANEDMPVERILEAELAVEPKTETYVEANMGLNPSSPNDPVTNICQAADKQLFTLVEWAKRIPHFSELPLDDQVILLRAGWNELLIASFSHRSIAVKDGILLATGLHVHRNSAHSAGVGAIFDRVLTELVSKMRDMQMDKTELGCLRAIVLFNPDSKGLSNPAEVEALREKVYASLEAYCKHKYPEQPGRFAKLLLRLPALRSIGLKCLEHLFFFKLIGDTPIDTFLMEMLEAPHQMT

[10] = qHTS assay for small molecule antagonists of retinoid X receptor alpha signaling (AID 588546; active = well fitted inhibition curve with a large enough effect in the signal ratio, with a control signal flat, not every such curve was filed as active; the % refers to the signal ratio;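 note: cells stimulated with 9-cis-retinoic acid as agonist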); conditions: HEK293T RXRa-UAS-bla, beta-lactamase ratio, antagonist mode; measured here: W530 green channel, cytotoxicity proxy
How it was run: (§2)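 Beta-lactamase reporter inhibition, read as CCF4 fluorescence ratio (ex 405, em 460/530 nm) after 2 h at RT. HEK293T UAS-bla cells, 2500/well, were stimulated with 9-cis-RA at 500 or 100 nM final alongside test compound for 18 h at 37 C.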

[11] = biological target: Retinoic acid receptor RXR-alpha (Homo sapiens) (UniProt P19793); assay: as above; conditions: HEK293T RXRa-UAS-bla, beta-lactamase ratio, antagonist mode
How it was run: as §2

[12] = biological target: Thyroid hormone receptor beta (Homo sapiens) (UniProt P10828); assay: qHTS assay for small molecule antagonists of thyroid hormone receptor beta signaling (AID 588547; active = well fitted inhibition curve with a large enough effect in the signal ratio, with a control signal flat, not every such curve was filed as active; the % refers to the signal ratio;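 note: cells stimulated with 0.4 nM T3 agonist during compound exposure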); conditions: TR-UAS-bla HEK293, beta-lactamase ratio, antagonist mode, 18 h
Sequence of Thyroid hormone receptor beta (Homo sapiens) (P10828 whole entry, looked up): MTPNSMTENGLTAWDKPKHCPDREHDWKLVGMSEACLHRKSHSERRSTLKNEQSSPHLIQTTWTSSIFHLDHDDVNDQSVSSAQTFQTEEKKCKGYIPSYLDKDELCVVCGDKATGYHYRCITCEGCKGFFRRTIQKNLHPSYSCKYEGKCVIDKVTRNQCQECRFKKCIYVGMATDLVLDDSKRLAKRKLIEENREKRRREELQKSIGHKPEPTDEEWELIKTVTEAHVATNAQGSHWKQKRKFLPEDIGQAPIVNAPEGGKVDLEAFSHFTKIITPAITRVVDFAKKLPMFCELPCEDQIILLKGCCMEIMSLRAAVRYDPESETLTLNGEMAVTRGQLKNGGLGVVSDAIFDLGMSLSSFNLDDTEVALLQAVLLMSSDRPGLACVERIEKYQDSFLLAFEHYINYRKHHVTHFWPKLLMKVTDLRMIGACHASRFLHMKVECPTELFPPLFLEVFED
How it was run: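 TR-UAS-bla GripTite HEK293 cells in 2% charcoal/dextran FBS medium were preincubated 4 h at 37 C, given compound (0.59 nM to 92 uM) plus 0.4 nM T3 (final) for 18 h, then CCF4 for 2 h at RT; Hill fit gave IC50.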

[13] = biological target: Voltage-gated inwardly rectifying potassium channel KCNH2 (Homo sapiens) (UniProt Q12809); assay: qHTS Assay for Small Molecule Inhibitors of the Human hERG Channel Activity (AID 588834; active = well fitted inhibition curve with a large enough effect;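 note: top concentration of the series differs between compounds; lower thallium flux fluorescence means stronger hERG block; nearly all actives have a fitted effect of over 50% in size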); conditions: U2OS BacMam hERG, FluxOR thallium flux fluorescence; series mostly up to 92.2 µM
Sequence of Voltage-gated inwardly rectifying potassium channel KCNH2 (Homo sapiens) (Q12809 whole entry, looked up): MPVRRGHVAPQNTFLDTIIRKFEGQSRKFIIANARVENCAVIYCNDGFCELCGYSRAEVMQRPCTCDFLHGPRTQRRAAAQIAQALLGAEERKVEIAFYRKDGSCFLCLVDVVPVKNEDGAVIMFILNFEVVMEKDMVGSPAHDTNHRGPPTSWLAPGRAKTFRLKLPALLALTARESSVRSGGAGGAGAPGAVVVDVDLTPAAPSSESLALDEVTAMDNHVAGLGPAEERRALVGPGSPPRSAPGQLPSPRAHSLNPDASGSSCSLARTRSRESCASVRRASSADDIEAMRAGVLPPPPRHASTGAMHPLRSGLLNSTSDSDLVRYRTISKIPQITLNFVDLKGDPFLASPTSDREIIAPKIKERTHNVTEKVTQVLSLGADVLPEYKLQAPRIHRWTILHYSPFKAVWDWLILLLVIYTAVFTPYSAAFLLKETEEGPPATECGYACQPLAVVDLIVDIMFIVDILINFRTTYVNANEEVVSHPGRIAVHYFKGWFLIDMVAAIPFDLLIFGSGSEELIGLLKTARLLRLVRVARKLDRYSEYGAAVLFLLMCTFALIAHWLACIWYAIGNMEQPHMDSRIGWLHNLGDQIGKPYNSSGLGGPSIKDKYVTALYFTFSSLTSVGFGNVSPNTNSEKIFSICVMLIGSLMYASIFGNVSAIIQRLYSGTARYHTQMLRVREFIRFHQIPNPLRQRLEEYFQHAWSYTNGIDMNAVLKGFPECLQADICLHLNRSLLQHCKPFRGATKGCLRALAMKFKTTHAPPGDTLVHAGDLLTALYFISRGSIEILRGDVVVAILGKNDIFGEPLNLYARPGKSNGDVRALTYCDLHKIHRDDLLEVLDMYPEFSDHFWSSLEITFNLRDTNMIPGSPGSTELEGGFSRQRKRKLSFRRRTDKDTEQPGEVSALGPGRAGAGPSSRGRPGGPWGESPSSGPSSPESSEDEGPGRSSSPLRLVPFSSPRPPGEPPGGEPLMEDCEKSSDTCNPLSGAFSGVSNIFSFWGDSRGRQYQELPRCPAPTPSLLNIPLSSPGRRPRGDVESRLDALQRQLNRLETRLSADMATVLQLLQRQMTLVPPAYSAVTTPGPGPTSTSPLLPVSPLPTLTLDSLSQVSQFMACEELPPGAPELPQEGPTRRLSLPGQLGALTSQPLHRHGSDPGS
How it was run: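 Thallium serves as surrogate for K+ influx through BacMam-delivered hERG in U2OS cells. Compounds are added for about 10 minutes after dye loading; stimulation buffer then starts flux, monitored kinetically on FDSS.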

[14] = qHTS assay for small molecule agonists of the antioxidant response element (ARE) signaling pathway (AID 651741; active = well fitted activation curve with a large enough effect in the signal ratio; the % refers to the signal ratio); conditions: HepG2 ARE-bla reporter, beta-lactamase FRET ratio, 16 h; series mostly up to 96 µM
How it was run: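 Beta-lactamase reporter expression driven by the antioxidant response element in HepG2 cells was detected by fluorescence with LiveBLAzer B/G FRET substrate (2 h, room temperature) following 16 h compound treatment at 37 C.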

[15] = qHTS assay for small molecule activators of the p53 signaling pathway (AID 651743; active = well fitted activation curve with a large enough effect in the signal ratio, not every such curve was filed as active; the % refers to the signal ratio); conditions: HCT-116 p53RE-bla, beta-lactamase FRET ratio, 16 h; stronger effect = higher value
How it was run: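 Here HCT-116 cells with an integrated p53-responsive beta-lactamase gene were incubated with compounds (16 hours, 37 C) after a 5-hour plating period; beta-lactamase activity was detected as fluorescence intensity via B/G FRET substrate.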

[16] = qHTS assay for small molecule activators of the nuclear factor-kappa B (NF-kB) signaling pathway (AID 651749; active = well fitted activation curve with a large enough effect in the signal ratio; the % refers to the signal ratio); conditions: NF-kB-bla ME-180 cells, beta-lactamase FRET ratio, 16 h; stronger effect = higher value
How it was run: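 Beta-lactamase reporter expression, controlled by NF-kB response elements in ME-180 cells, was quantified fluorometrically via FRET disruption; cells at 2,000/well had been incubated with 23 nL test compound for 16 hr.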

[17] = qHTS assay for small molecule disruptors of the mitochondrial membrane potential - 1 hr assay (AID 651754); conditions: series mostly up to 92.2 µM; note: nearly all actives have a fitted effect of over 35% in size
How it was run: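 Read-out: dye fluorescence at 490 nm ex/535 nm em (monomers) and 540 nm ex/590 nm em (aggregates) in HepG2 cells. Compound exposure 1 hr at 37C, followed by 30 min dye loading.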

[18] = biological target: Thyroid hormone receptor beta (Homo sapiens) (UniProt P10828); assay: qHTS assay for small molecule agonists of thyroid hormone receptor beta signaling (AID 588545); conditions: TR-UAS-bla GripTite HEK 293, beta-lactamase ratio, agonist mode, 18 h, percent of T3 response, DMSO as zero; series mostly up to 76.7 µM
How it was run: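 Agonist activity was read as beta-lactamase CCF4 fluorescence (405 ex, 460/530 em), scaled between DMSO (0%) and 10 nM T3 (100%), then Hill-fitted for EC50 and efficacy. HEK 293 TR-UAS-bla cells in 2% charcoal/dextran FBS medium were exposed 18 h at 37 C.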

[19] = biological target: Peroxisome proliferator-activated receptor gamma (Homo sapiens) (UniProt P37231); assay: qHTS assay for small molecule antagonists of peroxisome proliferator-activated receptor gamma signaling (AID 588537; active = well fitted inhibition curve with a large enough effect in the signal ratio, with a control signal flat, not every such curve was filed as active; the % refers to the signal ratio;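 note: reporter cells co-stimulated with 50 nM rosiglitazone agonist during compound treatment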); conditions: HEK293 PPARg-UAS-bla, beta-lactamase ratio, antagonist mode; series mostly up to 76.8 µM
How it was run: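 HEK293 cells, PPAR-gamma-UAS-bla, 3000/well. Pre-incubation 6-6.5 h, 37 C. Compound titration with rosiglitazone 50 nM final, 16 h. CCF4 dye, 2 h RT, dual-emission fluorescence.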

Structure (SMILES) | activation [1] | outcome [2] | max response [3] | Potency [4] | outcome [5] | outcome [6] | outcome [7] | max response [8] | outcome [9] | max response [10] | max response [11] | activity change % (negative = inhibition) [12] | Potency [13] | Potency [14] | activation [15] | activation [16] | Potency [17] | outcome [18] | outcome [19]
CNc1ccccc1 | 19.8% (inactive) | inactive | -16.9% | inactive | inactive | inactive | inactive | -0.986% | inactive | -0.675% | 29.8% (inactive) | -1.47% (inactive) | inactive | inactive | 2.04% (inactive) | -1.25% (inactive) | inactive | – | –
Nc1cc(S(=O)(=O)O)ccc1O | -0.152% (inactive) | inactive | 15.9% | inactive | inactive | inactive | – | 6.72% | inactive | 0.685% | 10% (inactive) | 6.95% (inactive) | inactive | inactive | -1.55% (inactive) | – | inactive | inactive | –
Cc1c(N)cccc1N | -2.97% (inactive) | inactive | -12.4% | inactive | – | – | inactive | -3.37% | inactive | -4.94% | – | -2.96% (inactive) | inactive | – | – | -1.33% (inactive) | – | inactive | –
O=C(Cl)c1cccc([N+](=O)[O-])c1 | 3.39% (inactive) | inactive | 33.5% | inactive | inactive | inactive | – | 14.1% | inactive | 0.426% | 24.8% (inactive) | 5.89% (inactive) | inactive | inactive | – | -0.912% (inactive) | inactive | inactive | –
O=C(O)/C=C/C(=O)O | 27.1% (inactive) | inactive | -32% | inactive | – | inactive | inactive | -9.62% | inactive | -3.98% | 8.67% (inactive) | 3% (inactive) | – | – | -2.03% (inactive) | -1.19% (inactive) | – | inactive | –
C=CCCC | 5.54% (inactive) | inactive | 0.0312% | inactive | – | inactive | inactive | -12.1% | inactive | 2.87% | 8.21% (inactive) | 20.1% (inactive) | inactive | – | -0.508% (inactive) | -0.388% (inactive) | inactive | inactive | –
CCCC(C)CO (centres undefined) | 0.0234% (inactive) | inactive | -16% | inactive | inactive | – | – | -14.8% | inactive | 5% | – | 6.59% (inactive) | inactive | – | 0.0206% (inactive) | -0.126% (inactive) | inactive | – | inactive
O=C1NC(=O)c2cc([N+](=O)[O-])ccc21 | -4.49% (inactive) | inactive | -20.7% | inactive | inactive | – | – | 3.03% | inactive | 4.85% | 7.59% (inactive) | 2.64% (inactive) | inactive | inactive | -2.78% (inactive) | 0.0192% (inactive) | – | – | –
